Experimental data taken from the supplement of paper PMC10849652.
Targets with a hit are over-represented here; the source holds about 7,900 in all. About 0.6% of all pairs of compound and target were hits. Values without a mark were called inactive.

Columns and labels:
Assay in all cases: log2 fold change, soluble protein after heating vs DMSO (PISA); higher = thermal stabilisation; K562 cells, 10 uM, 30 min; active = over 0.2 and 3.5 SD of the protein, either way, in both replicates (recomputed)
[1] = compound: C/C(=N\NC(=O)C1=CC(=CC=C1)S(=O)(=O)N2CCOCC2)/C3=C(C=CC(=C3)Cl)O
How it was run: (§1)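 For each measurement, 10 μM compound was applied for 30 min to K562 cells at 2×10^6 cells/mL. Aliquots were heated for 3 min across 48°C-58°C, pooled, and extracted in PBS with 0.5% NP-40 at 4°C; the supernatant after 21,000xg for 90 min was soluble protein. This was quantified by TMTpro 16plex LC-MS/MS with channel sums equalised, and thermal stability was reported relative to control samples from duplicates, on a log2 fold-change scale.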

[2] = compound: C1=CC2=C(C=CC(=C2)/C=C\3/C(=O)NC(=NCC4=CC=CS4)S3)N=C1
How it was run: as §1

[3] = compound: C1=CC2=NC=CN=C2C=C1/C=C/3\C(=O)NC(=O)S3
How it was run: as §1

[4] = compound: C1=CC=C2C(=C1)C3=NNC4=CC=CC(=C43)C2=O
How it was run: as §1

ibrutinib = compound: C=CC(=O)N1CCC[C@@H](n2nc(-c3ccc(Oc4ccccc4)cc3)c3c(N)ncnc32)C1 [ibrutinib]
How it was run: as §1

[5] = compound: CC(=O)c1cnc2ccc(-c3cc(Cl)c(O)c(Cl)c3)nc2c1N[C@H]1CC[C@H](CN(C)C)CC1
How it was run: as §1

[6] = compound: C1=CC=C(C=C1)C2=NC(=C(N2)C3=CC=NC=C3)C4=CC(=C(C=C4)Cl)O
How it was run: as §1

[7] = compound: C1CCN(C1)C(=O)NC2=CC=CC(=C2)NC3=NC=C(C(=N3)NCCC4=CN=CN4)Br
How it was run: as §1

[8] = compound: C1CN(CCC1(CC2=CC=C(C=C2)Cl)N)C3=NC=NC4=C3C=CN4
How it was run: as §1

ralimetinib = compound: CC(C)(C)Cn1c(N)nc2ccc(-c3[nH]c(C(C)(C)C)nc3-c3ccc(F)cc3)nc21 [ralimetinib]
How it was run: as §1

[9] = compound: CC(C)C[C@@H](C=O)NC(=O)[C@H](CC(C)C)NC(=O)[C@H](CC(C)C)NC(=O)OCc1ccccc1
How it was run: as §1

[10] = compound: CC1=C(C2=C(C=C1)C(=O)C3=CC=CC=C3N2CCCN)C
How it was run: as §1

IRAK-1-4 Inhibitor I = compound: C1COCCN1CCN2C3=CC=CC=C3N=C2NC(=O)C4=CC(=CC=C4)[N+](=O)[O-] [IRAK-1-4 Inhibitor I]
How it was run: as §1

pinometostat = compound: CC(C)N(C[C@H]1O[C@@H](n2cnc3c(N)ncnc32)[C@H](O)[C@@H]1O)[C@H]1C[C@@H](CCc2nc3cc(C(C)(C)C)ccc3[nH]2)C1 [pinometostat]
How it was run: as §1

[11] = compound: CC1=C(C(CC(=O)N1)C2=CC=C(C=C2)C(F)(F)F)C(=O)NC3=C(C=C4C(=C3)C=NN4)F
How it was run: as §1

[12] = compound: C1=CC(=C(C=C1Cl)C2=NC3=NC=CN=C3C(=N2)NC4=CC=NC=C4)F
How it was run: as §1

[13] = compound: CC(C)(O)CC(=O)NCCn1ccc2ncnc(Nc3ccc(Oc4cccc(C(F)(F)F)c4)c(Cl)c3)c21
How it was run: as §1

erlotinib = compound: C#Cc1cccc(Nc2ncnc3cc(OCCOC)c(OCCOC)cc23)c1 [erlotinib]
How it was run: as §1

[14] = compound: C1=CC(=CC=C1C2=NC3=C(N2)C=C(C=C3)C(=O)N)OC4=CC=C(C=C4)Cl
How it was run: as §1

[15] = compound: CC(C)C1=C2N=C(C=C(N2N=C1)NCC3=CC=CC=C3)NCCCCCCN
How it was run: as §1

Sequence of UniProt Q13163 (Q13163 whole entry, looked up): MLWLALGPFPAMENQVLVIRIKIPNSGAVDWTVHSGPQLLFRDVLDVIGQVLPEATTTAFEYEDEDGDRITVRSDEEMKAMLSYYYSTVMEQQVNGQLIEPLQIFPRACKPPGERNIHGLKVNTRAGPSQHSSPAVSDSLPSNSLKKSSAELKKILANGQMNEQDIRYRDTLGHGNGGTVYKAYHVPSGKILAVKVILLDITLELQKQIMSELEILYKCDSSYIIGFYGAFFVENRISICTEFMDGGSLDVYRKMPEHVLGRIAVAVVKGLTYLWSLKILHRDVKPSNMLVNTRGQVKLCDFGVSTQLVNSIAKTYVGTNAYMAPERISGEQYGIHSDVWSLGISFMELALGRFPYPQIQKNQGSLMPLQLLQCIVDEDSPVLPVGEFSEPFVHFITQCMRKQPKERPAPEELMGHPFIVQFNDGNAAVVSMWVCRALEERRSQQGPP
Sequence of UniProt Q12851 (Q12851 whole entry, looked up): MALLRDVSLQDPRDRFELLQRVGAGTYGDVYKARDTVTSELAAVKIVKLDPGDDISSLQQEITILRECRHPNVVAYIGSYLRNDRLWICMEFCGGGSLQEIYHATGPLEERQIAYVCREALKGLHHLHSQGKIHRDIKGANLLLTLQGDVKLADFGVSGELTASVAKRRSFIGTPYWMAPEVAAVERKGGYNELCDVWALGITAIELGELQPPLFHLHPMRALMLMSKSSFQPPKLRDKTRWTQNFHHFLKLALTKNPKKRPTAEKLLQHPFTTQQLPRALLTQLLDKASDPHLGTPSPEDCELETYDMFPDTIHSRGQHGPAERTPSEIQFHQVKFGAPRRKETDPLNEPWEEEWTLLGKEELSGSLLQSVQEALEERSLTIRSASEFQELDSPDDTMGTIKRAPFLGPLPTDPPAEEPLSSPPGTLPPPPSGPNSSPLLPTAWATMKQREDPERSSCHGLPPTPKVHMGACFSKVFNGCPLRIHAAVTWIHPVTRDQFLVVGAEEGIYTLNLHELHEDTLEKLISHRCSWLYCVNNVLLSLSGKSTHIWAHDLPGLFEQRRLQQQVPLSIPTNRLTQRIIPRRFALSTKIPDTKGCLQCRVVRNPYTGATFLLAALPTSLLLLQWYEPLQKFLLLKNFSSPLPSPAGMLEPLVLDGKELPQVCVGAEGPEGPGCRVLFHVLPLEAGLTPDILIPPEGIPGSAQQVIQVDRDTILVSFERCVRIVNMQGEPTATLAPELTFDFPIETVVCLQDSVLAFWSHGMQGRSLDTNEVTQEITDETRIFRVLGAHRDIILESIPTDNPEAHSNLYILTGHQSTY
Sequence of UniProt O95279 (O95279 whole entry, looked up): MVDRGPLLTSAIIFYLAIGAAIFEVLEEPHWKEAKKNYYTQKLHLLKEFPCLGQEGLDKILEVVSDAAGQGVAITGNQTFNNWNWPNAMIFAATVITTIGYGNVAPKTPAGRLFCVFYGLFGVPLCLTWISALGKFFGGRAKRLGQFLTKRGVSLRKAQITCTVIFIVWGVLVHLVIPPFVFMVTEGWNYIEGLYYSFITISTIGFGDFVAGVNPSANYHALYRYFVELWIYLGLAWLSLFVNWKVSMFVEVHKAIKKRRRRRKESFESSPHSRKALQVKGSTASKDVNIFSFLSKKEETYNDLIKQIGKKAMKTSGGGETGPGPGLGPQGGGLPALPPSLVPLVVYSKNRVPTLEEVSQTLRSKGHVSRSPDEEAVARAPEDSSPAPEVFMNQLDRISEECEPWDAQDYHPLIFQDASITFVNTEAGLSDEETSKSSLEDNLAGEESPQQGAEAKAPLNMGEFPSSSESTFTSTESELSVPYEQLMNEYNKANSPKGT
Sequence of UniProt Q13164 (Q13164 whole entry, looked up): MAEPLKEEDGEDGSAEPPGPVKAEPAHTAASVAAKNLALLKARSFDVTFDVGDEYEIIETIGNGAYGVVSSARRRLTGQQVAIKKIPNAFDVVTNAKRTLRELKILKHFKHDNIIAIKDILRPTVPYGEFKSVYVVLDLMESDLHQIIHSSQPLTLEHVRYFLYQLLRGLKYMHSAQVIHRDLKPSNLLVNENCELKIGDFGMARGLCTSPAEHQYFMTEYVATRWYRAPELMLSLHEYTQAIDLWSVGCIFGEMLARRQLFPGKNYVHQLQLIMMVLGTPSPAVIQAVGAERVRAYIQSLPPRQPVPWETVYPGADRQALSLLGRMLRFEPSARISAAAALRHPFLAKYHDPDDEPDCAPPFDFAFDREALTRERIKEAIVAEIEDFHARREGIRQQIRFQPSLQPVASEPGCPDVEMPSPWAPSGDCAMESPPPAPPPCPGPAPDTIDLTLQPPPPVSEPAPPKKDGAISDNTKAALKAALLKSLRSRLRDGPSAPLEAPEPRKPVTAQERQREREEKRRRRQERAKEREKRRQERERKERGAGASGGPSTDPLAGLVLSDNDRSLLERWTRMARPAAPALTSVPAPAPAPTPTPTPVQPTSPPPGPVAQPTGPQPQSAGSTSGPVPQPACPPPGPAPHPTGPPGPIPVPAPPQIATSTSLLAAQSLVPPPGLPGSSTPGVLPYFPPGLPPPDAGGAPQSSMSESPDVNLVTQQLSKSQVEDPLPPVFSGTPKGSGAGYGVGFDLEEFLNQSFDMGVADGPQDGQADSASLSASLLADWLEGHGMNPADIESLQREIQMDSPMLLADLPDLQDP
Sequence of UniProt Q9Y573 (Q9Y573 whole entry, looked up): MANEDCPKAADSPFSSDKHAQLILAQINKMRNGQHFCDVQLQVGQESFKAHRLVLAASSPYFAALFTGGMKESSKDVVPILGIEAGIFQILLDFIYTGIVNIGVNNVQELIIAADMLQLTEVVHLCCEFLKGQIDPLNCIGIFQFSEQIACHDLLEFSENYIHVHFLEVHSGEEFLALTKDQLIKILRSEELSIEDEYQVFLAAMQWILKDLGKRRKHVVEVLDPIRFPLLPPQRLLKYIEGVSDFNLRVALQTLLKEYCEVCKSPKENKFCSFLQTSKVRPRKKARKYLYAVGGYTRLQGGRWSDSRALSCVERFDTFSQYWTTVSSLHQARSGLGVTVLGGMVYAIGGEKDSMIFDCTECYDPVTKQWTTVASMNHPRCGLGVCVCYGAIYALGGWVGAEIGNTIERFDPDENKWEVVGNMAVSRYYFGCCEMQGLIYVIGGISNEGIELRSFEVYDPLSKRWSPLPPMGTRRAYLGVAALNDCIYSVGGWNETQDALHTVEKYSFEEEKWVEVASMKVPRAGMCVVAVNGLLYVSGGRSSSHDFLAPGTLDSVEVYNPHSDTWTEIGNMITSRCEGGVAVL
Sequence of UniProt Q9C099 (Q9C099 whole entry, looked up): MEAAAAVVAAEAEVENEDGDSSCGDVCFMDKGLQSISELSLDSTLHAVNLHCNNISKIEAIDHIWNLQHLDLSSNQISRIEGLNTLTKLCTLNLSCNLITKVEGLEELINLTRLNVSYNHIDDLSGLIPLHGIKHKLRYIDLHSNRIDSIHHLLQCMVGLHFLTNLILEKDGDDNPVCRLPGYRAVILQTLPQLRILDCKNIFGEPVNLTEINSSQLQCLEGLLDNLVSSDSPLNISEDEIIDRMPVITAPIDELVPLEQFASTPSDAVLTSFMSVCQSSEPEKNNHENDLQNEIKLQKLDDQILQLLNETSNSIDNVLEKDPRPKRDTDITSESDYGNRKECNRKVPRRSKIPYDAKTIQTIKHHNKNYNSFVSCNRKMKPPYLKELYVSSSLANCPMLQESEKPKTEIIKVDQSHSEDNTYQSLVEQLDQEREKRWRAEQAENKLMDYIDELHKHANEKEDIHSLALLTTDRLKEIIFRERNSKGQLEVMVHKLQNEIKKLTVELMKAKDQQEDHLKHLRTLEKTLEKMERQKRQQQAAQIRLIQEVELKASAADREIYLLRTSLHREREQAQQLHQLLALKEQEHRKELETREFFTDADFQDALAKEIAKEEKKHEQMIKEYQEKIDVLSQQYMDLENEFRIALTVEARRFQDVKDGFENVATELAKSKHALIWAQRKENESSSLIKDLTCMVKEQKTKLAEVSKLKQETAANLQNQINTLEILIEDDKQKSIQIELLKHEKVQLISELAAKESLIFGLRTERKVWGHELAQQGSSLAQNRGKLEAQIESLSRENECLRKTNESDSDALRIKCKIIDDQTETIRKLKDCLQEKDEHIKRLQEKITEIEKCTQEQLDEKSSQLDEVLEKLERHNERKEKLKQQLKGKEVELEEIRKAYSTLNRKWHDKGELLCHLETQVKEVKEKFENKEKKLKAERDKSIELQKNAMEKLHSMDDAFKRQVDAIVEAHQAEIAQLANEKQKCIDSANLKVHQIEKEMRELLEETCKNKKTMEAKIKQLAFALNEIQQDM
Sequence of UniProt P43361 (P43361 whole entry, looked up): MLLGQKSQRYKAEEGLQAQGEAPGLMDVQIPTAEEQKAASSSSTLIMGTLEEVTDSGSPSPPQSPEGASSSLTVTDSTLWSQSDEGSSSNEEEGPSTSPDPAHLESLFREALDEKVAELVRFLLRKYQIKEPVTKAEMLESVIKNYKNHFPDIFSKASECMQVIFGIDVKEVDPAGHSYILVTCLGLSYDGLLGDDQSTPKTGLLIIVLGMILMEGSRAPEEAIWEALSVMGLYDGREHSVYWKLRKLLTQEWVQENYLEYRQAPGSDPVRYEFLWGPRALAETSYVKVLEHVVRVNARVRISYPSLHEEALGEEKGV

IPP (UniProt Q9Y573) gave a log2 fold change [1] of 0.091, a log2 fold change [2] of 0.083 and a log2 fold change [3] of -0.17. The log2 fold change [4] was 0.139, the log2 fold change (ibrutinib) was 0.041 and the log2 fold change [5] was -0.084.

For LRRCC1 (UniProt Q9C099), the log2 fold change [1] was -0.671 (active), the log2 fold change [2] was 0.088 and the log2 fold change [6] was 0.257. The log2 fold change [4] was 0.123, the log2 fold change [7] was 0.121 and the log2 fold change [8] was 0.101. It also gave a log2 fold change [5] of 0.047, a log2 fold change (ralimetinib) of 0.043 and a log2 fold change [9] of 0.237. It also gave a log2 fold change [10] of 0.109.

Target MAP2K5 (UniProt Q13163) has a log2 fold change [1] of 0.021, a log2 fold change [2] of 0.277 and a log2 fold change [6] of 0.145. The log2 fold change [4] was -0.036, the log2 fold change (IRAK-1-4 Inhibitor I) was 0.063 and the log2 fold change [5] was -1.19 (active). For the same target, the log2 fold change (ralimetinib) was 0.066, the log2 fold change [9] was -0.238 and the log2 fold change (pinometostat) was -0.051.

With MAP4K2 (UniProt Q12851) the log2 fold change [3] was -0.122, the log2 fold change [7] was -0.413 and the log2 fold change [8] was -0.172. It also gave a log2 fold change (IRAK-1-4 Inhibitor I) of 0.073, a log2 fold change (ibrutinib) of -0.071 and a log2 fold change (pinometostat) of 0.113. For the same target, the log2 fold change [11] was 0.003 and the log2 fold change [10] was 0.021.

MAPK7 (UniProt Q13164) gave a log2 fold change [1] of 0.095, a log2 fold change [12] of 0.02 and a log2 fold change [2] of 0. For the same target, the log2 fold change [4] was 0.14, the log2 fold change (IRAK-1-4 Inhibitor I) was -0.033 and the log2 fold change [5] was 1.41 (active). It also gave a log2 fold change [13] of 0.008 and a log2 fold change (pinometostat) of 0.105.

For MAGEA8 (UniProt P43361), the log2 fold change (erlotinib) was 0.033, the log2 fold change [1] was 0.038 and the log2 fold change [14] was -0.075. It also gave a log2 fold change [2] of -0.04, a log2 fold change [3] of 0.132 and a log2 fold change [6] of -0.028. The log2 fold change [4] was -0.098, the log2 fold change [7] was 0.052 and the log2 fold change [8] was 0.099. For the same target, the log2 fold change (IRAK-1-4 Inhibitor I) was 0.014, the log2 fold change (ibrutinib) was -0.086 and the log2 fold change [5] was 0.128. The log2 fold change (ralimetinib) was -0.02, the log2 fold change [15] was -0.146 and the log2 fold change [9] was 0.068. The log2 fold change (pinometostat) was 0.024, the log2 fold change [11] was 0.077 and the log2 fold change [10] was -0.265.

For KCNK5 (UniProt O95279), the log2 fold change (erlotinib) was -0.101, the log2 fold change [12] was -0.128 and the log2 fold change [14] was 0.077. The log2 fold change [3] was 0.095, the log2 fold change (IRAK-1-4 Inhibitor I) was -0.033 and the log2 fold change (ibrutinib) was 0.019. For the same target, the log2 fold change [13] was -0.209, the log2 fold change [15] was -2.03 (active) and the log2 fold change (pinometostat) was 0.

Target ILF3 (UniProt Q12906) has a log2 fold change [12] of -0.083, a log2 fold change [3] of 0.128 and a log2 fold change (IRAK-1-4 Inhibitor I) of -0.058. The log2 fold change (ibrutinib) was 0.036, the log2 fold change [13] was 0.191 and the log2 fold change (pinometostat) was 0.029. The log2 fold change [11] was -0.126.
